# Measurements taken from article PMC5700166.
# Substitutions are numbered along the chain they refer to.
# Molecular target: T1, GST-Nv-NF-kB (Cys allele) (Nematostella vectensis, UniProt E5G601 2-411)
# T1 sequence: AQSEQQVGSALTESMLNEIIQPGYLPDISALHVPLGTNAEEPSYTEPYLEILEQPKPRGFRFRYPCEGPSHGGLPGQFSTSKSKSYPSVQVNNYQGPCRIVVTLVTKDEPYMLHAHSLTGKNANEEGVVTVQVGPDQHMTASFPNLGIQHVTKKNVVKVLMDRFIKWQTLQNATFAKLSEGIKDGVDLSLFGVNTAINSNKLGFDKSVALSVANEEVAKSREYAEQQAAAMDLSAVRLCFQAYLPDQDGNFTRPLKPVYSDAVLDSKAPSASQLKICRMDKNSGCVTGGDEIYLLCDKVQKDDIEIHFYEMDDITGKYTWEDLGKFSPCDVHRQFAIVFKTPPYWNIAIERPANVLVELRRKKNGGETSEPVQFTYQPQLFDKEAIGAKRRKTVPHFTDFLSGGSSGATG
# Experiment: protein-binding microarray (PBM); PBM: ~300 nM protein, 6 mM HEPES pH 7.8, 80 mM KCl, 0.5 mM EDTA, 0.5 mM EGTA, 6% glycerol, 35 ng/ul poly-dIdC, 1% milk, 1 h, room temperature; Ap Aiptasia and Nv Nematostella (sea anemones) / Co Capsaspora / Aq Amphimedon (sponge) / Dm Drosophila / Hu human; RHD is the Rel homology domain; high values mean tight binding
# Conditions: dsDNA, one strand shown
row,Sequence,binding signal
1,CCGATTAACATCAAAATTACCCCTGATGTTAATCGGGTCTTGATTCGCTTGACGCTGCTG,6.27 z-score
2,CCGATTAACATCAGAAAATCCCCTGATGTTAATCGGGTCTTGATTCGCTTGACGCTGCTG,12 z-score
3,CCGATTAACATCAGAGAATCCCCTGATGTTAATCGGGTCTTGATTCGCTTGACGCTGCTG,9.8 z-score
4,CCGATTAACATCAGGGGGCAATATGATGTTAATCGGGTCTTGATTCGCTTGACGCTGCTG,3.24 z-score
5,CCGATTAACATCAAGGGGTTCCCTGATGTTAATCGGGTCTTGATTCGCTTGACGCTGCTG,3.32 z-score
6,CCGATTAACATCAGGAAGCCCCCTGATGTTAATCGGGTCTTGATTCGCTTGACGCTGCTG,5.72 z-score
7,CCGATTAACATCAGGGGGTTTCATGATGTTAATCGGGTCTTGATTCGCTTGACGCTGCTG,7.15 z-score
8,CCGATTAACATCAGGGGAAACCCTGATGTTAATCGGGTCTTGATTCGCTTGACGCTGCTG,11.4 z-score
9,CCGATTAACATCATAATCCCCCATGATGTTAATCGGGTCTTGATTCGCTTGACGCTGCTG,6.81 z-score
10,CCGATTAACATCAGGGGGGATAATGATGTTAATCGGGTCTTGATTCGCTTGACGCTGCTG,4.93 z-score
11,CCGATTAACATCAGGGGTTTCTATGATGTTAATCGGGTCTTGATTCGCTTGACGCTGCTG,4.73 z-score
12,CCGATTAACATCAATTTCCCCCCTGATGTTAATCGGGTCTTGATTCGCTTGACGCTGCTG,7.68 z-score
13,CCGATTAACATCAGATACTCCCCTGATGTTAATCGGGTCTTGATTCGCTTGACGCTGCTG,4.28 z-score
14,CCGATTAACATCAATTTCCCCCATGATGTTAATCGGGTCTTGATTCGCTTGACGCTGCTG,7.6 z-score
15,CCGATTAACATCAGGGAAAACCCTGATGTTAATCGGGTCTTGATTCGCTTGACGCTGCTG,9.72 z-score
16,CCGATTAACATCAAAATGTCCCCTGATGTTAATCGGGTCTTGATTCGCTTGACGCTGCTG,6.47 z-score
17,CCGATTAACATCACCGTTTCCCCTGATGTTAATCGGGTCTTGATTCGCTTGACGCTGCTG,6.66 z-score
18,CCGATTAACATCAGGGGAACAAATGATGTTAATCGGGTCTTGATTCGCTTGACGCTGCTG,4.83 z-score
19,CCGATTAACATCAAGGGGGTATCTGATGTTAATCGGGTCTTGATTCGCTTGACGCTGCTG,4.44 z-score
20,CCGATTAACATCAGAAATTCCCCTGATGTTAATCGGGTCTTGATTCGCTTGACGCTGCTG,12.3 z-score

row,Sequence,binding signal
1,CCGATTAACATCAAGGGAATTTCTGATGTTAATCGGGTCTTGATTCGCTTGACGCTGCTG,8.61 z-score
2,CCGATTAACATCAGGGGAATACCTGATGTTAATCGGGTCTTGATTCGCTTGACGCTGCTG,11.8 z-score
3,CCGATTAACATCAAATTTCCCCCTGATGTTAATCGGGTCTTGATTCGCTTGACGCTGCTG,9.93 z-score
4,CCGATTAACATCAAAACTCCCCCTGATGTTAATCGGGTCTTGATTCGCTTGACGCTGCTG,8.47 z-score
5,CCGATTAACATCAGAATCCCCCCTGATGTTAATCGGGTCTTGATTCGCTTGACGCTGCTG,7.84 z-score
6,CCGATTAACATCAGGGGAGGTAATGATGTTAATCGGGTCTTGATTCGCTTGACGCTGCTG,2.66 z-score
7,CCGATTAACATCAGGGGGGTTTATGATGTTAATCGGGTCTTGATTCGCTTGACGCTGCTG,5.54 z-score
8,CCGATTAACATCAAAAATCCCACTGATGTTAATCGGGTCTTGATTCGCTTGACGCTGCTG,3.55 z-score
9,CCGATTAACATCAACGAATCCCCTGATGTTAATCGGGTCTTGATTCGCTTGACGCTGCTG,6.07 z-score
10,CCGATTAACATCAAGCAATCCCCTGATGTTAATCGGGTCTTGATTCGCTTGACGCTGCTG,6.39 z-score
11,CCGATTAACATCAAGGGTATTCCTGATGTTAATCGGGTCTTGATTCGCTTGACGCTGCTG,5.81 z-score
12,CCGATTAACATCAGGGGAAAAGATGATGTTAATCGGGTCTTGATTCGCTTGACGCTGCTG,6.76 z-score
13,CCGATTAACATCAGGGGAATGCATGATGTTAATCGGGTCTTGATTCGCTTGACGCTGCTG,7.06 z-score
14,CCGATTAACATCAGGGAAATCCATGATGTTAATCGGGTCTTGATTCGCTTGACGCTGCTG,5.43 z-score
15,CCGATTAACATCAGATTTACCCCTGATGTTAATCGGGTCTTGATTCGCTTGACGCTGCTG,2.72 z-score
16,CCGATTAACATCACCGTTCCCCCTGATGTTAATCGGGTCTTGATTCGCTTGACGCTGCTG,5.21 z-score
17,CCGATTAACATCAGAATTTCCCATGATGTTAATCGGGTCTTGATTCGCTTGACGCTGCTG,5.46 z-score
18,CCGATTAACATCAGGGGATTACCTGATGTTAATCGGGTCTTGATTCGCTTGACGCTGCTG,10.5 z-score
19,CCGATTAACATCAGGGGAAGATATGATGTTAATCGGGTCTTGATTCGCTTGACGCTGCTG,6.63 z-score

# Molecular target: T2, GST-Nv-NF-kB (Ser allele) (Nematostella vectensis, UniProt A7UNT2 2-411)
# T2 sequence: T1 sequence with Q21R, C66S, S207N, E215Q, V217A, E225K, A268E, D399E
# Experiment: as above
# Conditions: dsDNA, one strand shown
row,Sequence,binding signal
1,CCGATTAACATCAAAATTACCCCTGATGTTAATCGGGTCTTGATTCGCTTGACGCTGCTG,7.21 z-score
2,CCGATTAACATCAGAAAATCCCCTGATGTTAATCGGGTCTTGATTCGCTTGACGCTGCTG,13.8 z-score
3,CCGATTAACATCAGAGAATCCCCTGATGTTAATCGGGTCTTGATTCGCTTGACGCTGCTG,10.9 z-score
4,CCGATTAACATCAGGGGGCAATATGATGTTAATCGGGTCTTGATTCGCTTGACGCTGCTG,3.15 z-score
5,CCGATTAACATCAAGGGGTTCCCTGATGTTAATCGGGTCTTGATTCGCTTGACGCTGCTG,2.15 z-score
6,CCGATTAACATCAGGAAGCCCCCTGATGTTAATCGGGTCTTGATTCGCTTGACGCTGCTG,3.93 z-score
7,CCGATTAACATCAGGGGGTTTCATGATGTTAATCGGGTCTTGATTCGCTTGACGCTGCTG,7.35 z-score
8,CCGATTAACATCAGGGGAAACCCTGATGTTAATCGGGTCTTGATTCGCTTGACGCTGCTG,10.8 z-score
9,CCGATTAACATCATAATCCCCCATGATGTTAATCGGGTCTTGATTCGCTTGACGCTGCTG,7.45 z-score
10,CCGATTAACATCAGGGGGGATAATGATGTTAATCGGGTCTTGATTCGCTTGACGCTGCTG,5.26 z-score
11,CCGATTAACATCAGGGGTTTCTATGATGTTAATCGGGTCTTGATTCGCTTGACGCTGCTG,4.67 z-score
12,CCGATTAACATCAATTTCCCCCCTGATGTTAATCGGGTCTTGATTCGCTTGACGCTGCTG,8.79 z-score
13,CCGATTAACATCAGATACTCCCCTGATGTTAATCGGGTCTTGATTCGCTTGACGCTGCTG,4.21 z-score
14,CCGATTAACATCAATTTCCCCCATGATGTTAATCGGGTCTTGATTCGCTTGACGCTGCTG,8.86 z-score
15,CCGATTAACATCAGGGAAAACCCTGATGTTAATCGGGTCTTGATTCGCTTGACGCTGCTG,7.71 z-score
16,CCGATTAACATCAAAATGTCCCCTGATGTTAATCGGGTCTTGATTCGCTTGACGCTGCTG,7.12 z-score
17,CCGATTAACATCACCGTTTCCCCTGATGTTAATCGGGTCTTGATTCGCTTGACGCTGCTG,9.86 z-score
18,CCGATTAACATCAGGGGAACAAATGATGTTAATCGGGTCTTGATTCGCTTGACGCTGCTG,5.44 z-score
19,CCGATTAACATCAAGGGGGTATCTGATGTTAATCGGGTCTTGATTCGCTTGACGCTGCTG,4.28 z-score
20,CCGATTAACATCAGAAATTCCCCTGATGTTAATCGGGTCTTGATTCGCTTGACGCTGCTG,13.2 z-score

row,Sequence,binding signal
1,CCGATTAACATCAAGGGAATTTCTGATGTTAATCGGGTCTTGATTCGCTTGACGCTGCTG,8.46 z-score
2,CCGATTAACATCAGGGGAATACCTGATGTTAATCGGGTCTTGATTCGCTTGACGCTGCTG,10.1 z-score
3,CCGATTAACATCAAATTTCCCCCTGATGTTAATCGGGTCTTGATTCGCTTGACGCTGCTG,12.8 z-score
4,CCGATTAACATCAAAACTCCCCCTGATGTTAATCGGGTCTTGATTCGCTTGACGCTGCTG,9.96 z-score
5,CCGATTAACATCAGAATCCCCCCTGATGTTAATCGGGTCTTGATTCGCTTGACGCTGCTG,8.55 z-score
6,CCGATTAACATCAGGGGAGGTAATGATGTTAATCGGGTCTTGATTCGCTTGACGCTGCTG,4.61 z-score
7,CCGATTAACATCAGGGGGGTTTATGATGTTAATCGGGTCTTGATTCGCTTGACGCTGCTG,6.69 z-score
8,CCGATTAACATCAAAAATCCCACTGATGTTAATCGGGTCTTGATTCGCTTGACGCTGCTG,2.95 z-score
9,CCGATTAACATCAACGAATCCCCTGATGTTAATCGGGTCTTGATTCGCTTGACGCTGCTG,8.58 z-score
10,CCGATTAACATCAAGCAATCCCCTGATGTTAATCGGGTCTTGATTCGCTTGACGCTGCTG,6.94 z-score
11,CCGATTAACATCAAGGGTATTCCTGATGTTAATCGGGTCTTGATTCGCTTGACGCTGCTG,4.65 z-score
12,CCGATTAACATCAGGGGAAAAGATGATGTTAATCGGGTCTTGATTCGCTTGACGCTGCTG,9.01 z-score
13,CCGATTAACATCAGGGGAATGCATGATGTTAATCGGGTCTTGATTCGCTTGACGCTGCTG,7.76 z-score
14,CCGATTAACATCAGGGAAATCCATGATGTTAATCGGGTCTTGATTCGCTTGACGCTGCTG,5.07 z-score
15,CCGATTAACATCAGATTTACCCCTGATGTTAATCGGGTCTTGATTCGCTTGACGCTGCTG,3.18 z-score
16,CCGATTAACATCACCGTTCCCCCTGATGTTAATCGGGTCTTGATTCGCTTGACGCTGCTG,6.93 z-score
17,CCGATTAACATCAGAATTTCCCATGATGTTAATCGGGTCTTGATTCGCTTGACGCTGCTG,4.83 z-score
18,CCGATTAACATCAGGGGATTACCTGATGTTAATCGGGTCTTGATTCGCTTGACGCTGCTG,9.69 z-score
19,CCGATTAACATCAGGGGAAGATATGATGTTAATCGGGTCTTGATTCGCTTGACGCTGCTG,7.91 z-score
